In ChEMBL document CHEMBL2218924, “A broad activity screen in support of a chemogenomic map for kinase signalling research and drug discovery” (Biochem J, 2013):

Experiments:
[1] = biological target: Mitogen-activated protein kinase 14 (Homo sapiens) (UniProt Q16539); settings: at 1 µM
[2] = biological target: Mitogen-activated protein kinase 14 (Homo sapiens) (UniProt Q16539); settings: at 10 µM
[3] = biological target: Mitogen-activated protein kinase 11 (Homo sapiens) (UniProt Q15759); settings: at 1 µM
[4] = biological target: Mitogen-activated protein kinase 11 (Homo sapiens) (UniProt Q15759); settings: at 10 µM
[5] = biological target: T1, Mitogen-activated protein kinase 12 (Homo sapiens) (UniProt P53778); settings: at 10 µM
T1 sequence (whole entry): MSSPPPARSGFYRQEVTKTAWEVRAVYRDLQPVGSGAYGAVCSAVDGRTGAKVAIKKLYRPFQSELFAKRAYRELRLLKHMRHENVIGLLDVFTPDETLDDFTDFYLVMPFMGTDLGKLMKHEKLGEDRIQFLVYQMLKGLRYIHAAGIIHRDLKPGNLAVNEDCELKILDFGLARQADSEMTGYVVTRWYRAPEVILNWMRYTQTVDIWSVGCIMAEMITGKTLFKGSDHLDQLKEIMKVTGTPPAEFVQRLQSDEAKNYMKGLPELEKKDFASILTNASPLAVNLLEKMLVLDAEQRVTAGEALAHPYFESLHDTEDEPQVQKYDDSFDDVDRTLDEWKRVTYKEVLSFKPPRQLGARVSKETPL

[6] = biological target: T2, Mitogen-activated protein kinase 13 (Homo sapiens) (UniProt O15264); settings: at 10 µM
T2 sequence (whole entry): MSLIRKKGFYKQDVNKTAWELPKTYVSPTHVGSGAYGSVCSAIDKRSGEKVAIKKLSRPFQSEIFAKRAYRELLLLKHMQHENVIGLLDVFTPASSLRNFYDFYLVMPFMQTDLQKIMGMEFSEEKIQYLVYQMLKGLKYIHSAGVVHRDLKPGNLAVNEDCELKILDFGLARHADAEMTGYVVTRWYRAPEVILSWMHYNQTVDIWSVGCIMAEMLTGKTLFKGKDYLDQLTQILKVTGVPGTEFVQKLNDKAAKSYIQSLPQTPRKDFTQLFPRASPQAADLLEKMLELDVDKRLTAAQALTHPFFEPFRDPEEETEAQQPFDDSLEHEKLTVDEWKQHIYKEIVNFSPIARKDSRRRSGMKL

[7] = biological target: T3, Serine/threonine-protein kinase Sgk1 (Homo sapiens) (UniProt O00141); settings: at 1 µM
T3 sequence (whole entry): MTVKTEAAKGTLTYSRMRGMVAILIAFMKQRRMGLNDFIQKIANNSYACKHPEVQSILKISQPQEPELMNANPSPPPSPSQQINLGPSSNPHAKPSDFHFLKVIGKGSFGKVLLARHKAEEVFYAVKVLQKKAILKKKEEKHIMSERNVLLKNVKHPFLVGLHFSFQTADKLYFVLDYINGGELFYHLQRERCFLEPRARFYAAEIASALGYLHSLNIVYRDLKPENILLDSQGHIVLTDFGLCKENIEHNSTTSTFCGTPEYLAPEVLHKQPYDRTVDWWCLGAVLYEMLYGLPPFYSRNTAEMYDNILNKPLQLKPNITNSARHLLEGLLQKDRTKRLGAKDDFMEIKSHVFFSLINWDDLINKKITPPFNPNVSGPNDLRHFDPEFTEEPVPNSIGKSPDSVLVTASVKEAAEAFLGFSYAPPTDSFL

[8] = biological target: T3, Serine/threonine-protein kinase Sgk1 (Homo sapiens); settings: at 10 µM
[9] = biological target: T4, Serine/threonine-protein kinase Sgk2 (Homo sapiens) (UniProt Q9HBY8); settings: at 1 µM
T4 sequence (whole entry): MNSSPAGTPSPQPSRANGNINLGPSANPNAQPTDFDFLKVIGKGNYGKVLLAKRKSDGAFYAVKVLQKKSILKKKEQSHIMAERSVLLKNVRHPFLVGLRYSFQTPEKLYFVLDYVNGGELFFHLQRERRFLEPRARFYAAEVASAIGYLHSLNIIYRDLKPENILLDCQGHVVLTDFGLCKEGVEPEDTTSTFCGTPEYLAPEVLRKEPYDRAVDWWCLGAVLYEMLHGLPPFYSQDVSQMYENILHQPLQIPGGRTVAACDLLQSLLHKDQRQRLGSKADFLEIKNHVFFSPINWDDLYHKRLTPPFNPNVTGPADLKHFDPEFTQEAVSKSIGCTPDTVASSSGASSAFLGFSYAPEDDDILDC

[10] = biological target: T4, Serine/threonine-protein kinase Sgk2 (Homo sapiens); settings: at 10 µM
[11] = biological target: T5, Serine/threonine-protein kinase Sgk3 (Homo sapiens) (UniProt Q96BR1); settings: at 10 µM
T5 sequence (whole entry): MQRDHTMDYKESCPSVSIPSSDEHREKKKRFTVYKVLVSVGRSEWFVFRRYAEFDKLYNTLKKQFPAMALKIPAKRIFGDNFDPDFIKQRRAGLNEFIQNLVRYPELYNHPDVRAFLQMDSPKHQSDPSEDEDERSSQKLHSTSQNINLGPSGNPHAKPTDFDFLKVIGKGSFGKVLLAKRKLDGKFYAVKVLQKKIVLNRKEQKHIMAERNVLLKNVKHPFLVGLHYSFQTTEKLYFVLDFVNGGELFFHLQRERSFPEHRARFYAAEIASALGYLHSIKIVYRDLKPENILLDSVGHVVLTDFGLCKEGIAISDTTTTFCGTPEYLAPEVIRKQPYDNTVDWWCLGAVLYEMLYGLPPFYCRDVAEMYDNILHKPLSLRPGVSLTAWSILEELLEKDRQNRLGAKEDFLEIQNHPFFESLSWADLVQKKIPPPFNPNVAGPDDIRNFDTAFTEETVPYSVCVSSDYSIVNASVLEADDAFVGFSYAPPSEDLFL

[12] = biological target: Serine/threonine-protein kinase SIK1 (Homo sapiens) (UniProt P57059); settings: at 1 µM
[13] = biological target: Serine/threonine-protein kinase SIK1 (Homo sapiens) (UniProt P57059); settings: at 10 µM
[14] = biological target: SRSF protein kinase 1 (Homo sapiens) (UniProt Q96SB4); settings: at 10 µM
[15] = biological target: SRSF protein kinase 2 (Homo sapiens) (UniProt P78362); settings: at 1 µM
[16] = biological target: SRSF protein kinase 2 (Homo sapiens) (UniProt P78362); settings: at 10 µM
[17] = biological target: T1, Mitogen-activated protein kinase 12 (Homo sapiens); settings: at 1 µM
[18] = biological target: T5, Serine/threonine-protein kinase Sgk3 (Homo sapiens); settings: at 1 µM
[19] = biological target: T2, Mitogen-activated protein kinase 13 (Homo sapiens); settings: at 1 µM
[20] = biological target: SRSF protein kinase 1 (Homo sapiens) (UniProt Q96SB4); settings: at 1 µM

Sequence of SRSF protein kinase 1 (Homo sapiens) (Q96SB4 whole entry): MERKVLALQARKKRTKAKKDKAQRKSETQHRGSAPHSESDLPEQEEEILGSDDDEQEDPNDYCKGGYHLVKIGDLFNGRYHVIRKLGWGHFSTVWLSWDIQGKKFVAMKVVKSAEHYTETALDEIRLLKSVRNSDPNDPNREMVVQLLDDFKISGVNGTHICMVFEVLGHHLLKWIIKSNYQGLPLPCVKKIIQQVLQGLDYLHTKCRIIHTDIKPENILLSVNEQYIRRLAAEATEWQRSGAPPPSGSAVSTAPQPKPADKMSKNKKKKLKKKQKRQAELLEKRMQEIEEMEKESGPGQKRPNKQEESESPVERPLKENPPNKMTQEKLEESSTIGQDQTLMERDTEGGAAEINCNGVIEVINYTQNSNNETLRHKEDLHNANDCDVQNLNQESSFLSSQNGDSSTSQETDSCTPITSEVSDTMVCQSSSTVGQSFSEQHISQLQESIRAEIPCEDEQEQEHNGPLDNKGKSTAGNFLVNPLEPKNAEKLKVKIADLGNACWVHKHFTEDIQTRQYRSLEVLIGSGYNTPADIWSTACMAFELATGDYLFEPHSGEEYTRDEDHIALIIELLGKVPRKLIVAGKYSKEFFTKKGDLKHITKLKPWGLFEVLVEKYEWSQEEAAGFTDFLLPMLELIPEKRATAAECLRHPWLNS
Sequence of SRSF protein kinase 2 (Homo sapiens) (P78362 whole entry, looked up): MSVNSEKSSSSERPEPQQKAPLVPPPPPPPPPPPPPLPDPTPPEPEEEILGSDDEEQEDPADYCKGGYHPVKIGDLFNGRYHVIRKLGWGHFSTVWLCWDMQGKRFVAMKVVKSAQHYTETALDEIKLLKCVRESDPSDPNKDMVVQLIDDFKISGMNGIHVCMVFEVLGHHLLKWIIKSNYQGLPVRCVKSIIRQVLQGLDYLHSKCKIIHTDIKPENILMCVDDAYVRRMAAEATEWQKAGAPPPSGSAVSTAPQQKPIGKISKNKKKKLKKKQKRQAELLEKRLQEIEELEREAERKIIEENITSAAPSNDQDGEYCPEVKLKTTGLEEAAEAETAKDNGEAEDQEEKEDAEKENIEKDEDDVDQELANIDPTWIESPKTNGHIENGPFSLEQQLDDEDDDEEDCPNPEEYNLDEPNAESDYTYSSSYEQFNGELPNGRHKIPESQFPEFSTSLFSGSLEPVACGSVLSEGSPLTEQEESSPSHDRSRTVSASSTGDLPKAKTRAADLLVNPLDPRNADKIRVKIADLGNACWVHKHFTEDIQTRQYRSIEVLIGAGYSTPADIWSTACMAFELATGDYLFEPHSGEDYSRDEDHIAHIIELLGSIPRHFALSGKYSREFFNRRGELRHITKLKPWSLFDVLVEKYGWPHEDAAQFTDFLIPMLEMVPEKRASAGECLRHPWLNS
Sequence of Mitogen-activated protein kinase 14 (Homo sapiens) (Q16539 whole entry): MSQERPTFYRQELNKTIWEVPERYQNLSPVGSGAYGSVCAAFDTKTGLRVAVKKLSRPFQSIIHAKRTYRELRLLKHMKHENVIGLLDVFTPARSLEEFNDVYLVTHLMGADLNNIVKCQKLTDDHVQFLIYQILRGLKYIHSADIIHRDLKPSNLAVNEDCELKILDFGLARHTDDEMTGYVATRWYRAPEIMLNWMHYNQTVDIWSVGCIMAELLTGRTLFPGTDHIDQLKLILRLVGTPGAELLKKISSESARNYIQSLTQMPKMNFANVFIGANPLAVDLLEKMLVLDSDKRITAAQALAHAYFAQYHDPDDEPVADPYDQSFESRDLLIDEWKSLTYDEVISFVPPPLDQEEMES
Sequence of Serine/threonine-protein kinase SIK1 (Homo sapiens) (P57059 whole entry): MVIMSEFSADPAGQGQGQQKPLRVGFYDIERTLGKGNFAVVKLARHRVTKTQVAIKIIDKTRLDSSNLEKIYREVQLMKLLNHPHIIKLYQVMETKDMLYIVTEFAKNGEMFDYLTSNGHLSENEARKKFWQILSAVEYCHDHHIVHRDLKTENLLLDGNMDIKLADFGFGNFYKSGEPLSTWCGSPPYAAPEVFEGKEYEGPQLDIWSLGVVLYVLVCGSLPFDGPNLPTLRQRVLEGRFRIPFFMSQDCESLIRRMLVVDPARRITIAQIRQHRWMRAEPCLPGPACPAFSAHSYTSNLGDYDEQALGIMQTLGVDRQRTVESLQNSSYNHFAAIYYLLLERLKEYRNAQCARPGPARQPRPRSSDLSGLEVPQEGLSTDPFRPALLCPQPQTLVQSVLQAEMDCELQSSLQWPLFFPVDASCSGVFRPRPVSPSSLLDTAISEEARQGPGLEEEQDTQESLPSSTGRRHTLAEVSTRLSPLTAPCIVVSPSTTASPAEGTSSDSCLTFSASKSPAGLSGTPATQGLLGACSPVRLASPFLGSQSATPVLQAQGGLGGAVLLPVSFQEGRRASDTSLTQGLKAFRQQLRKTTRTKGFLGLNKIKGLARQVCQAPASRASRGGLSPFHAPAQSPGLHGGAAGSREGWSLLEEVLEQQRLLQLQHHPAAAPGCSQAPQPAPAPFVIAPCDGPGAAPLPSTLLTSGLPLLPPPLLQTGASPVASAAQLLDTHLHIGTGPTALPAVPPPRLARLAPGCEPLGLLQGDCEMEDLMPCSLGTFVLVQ
Sequence of Mitogen-activated protein kinase 11 (Homo sapiens) (Q15759 whole entry): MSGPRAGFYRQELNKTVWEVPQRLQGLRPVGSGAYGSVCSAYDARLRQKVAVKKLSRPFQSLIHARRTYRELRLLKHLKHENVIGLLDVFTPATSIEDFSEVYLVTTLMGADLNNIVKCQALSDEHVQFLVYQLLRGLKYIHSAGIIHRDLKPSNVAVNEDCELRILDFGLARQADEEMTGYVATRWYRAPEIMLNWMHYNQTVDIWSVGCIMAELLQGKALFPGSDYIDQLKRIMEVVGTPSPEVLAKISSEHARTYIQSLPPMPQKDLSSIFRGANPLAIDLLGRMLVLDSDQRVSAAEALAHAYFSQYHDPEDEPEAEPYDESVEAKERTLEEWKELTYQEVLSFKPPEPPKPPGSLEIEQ

SMILES: CCn1cnc2c(Nc3cccc(Cl)c3)nc(N[C@@H]3CCCC[C@@H]3N)nc21
- residual activity [1]: 90%
- residual activity [2]: 61%
- residual activity [3]: 94%
- residual activity [4]: 76%
- residual activity [5]: 94%
- residual activity [6]: 81%
- residual activity [7]: 91%
- residual activity [8]: 90%
- residual activity [9]: 97%
- residual activity [10]: 65%
- residual activity [11]: 59%
- residual activity [12]: 20%
- residual activity [13]: 0%
- residual activity [14]: 39%
- residual activity [15]: 69%
- residual activity [16]: 32%

SMILES: CCc1nc(-c2ccc(OC)cc2)[nH]c1-c1ccncc1
- residual activity [3]: 56%
- residual activity [4]: 72%
- residual activity [17]: 108%
- residual activity [5]: 104%
- residual activity [18]: 115%
- residual activity [11]: 79%
- residual activity [12]: 139%
- residual activity [15]: 102%
- residual activity [16]: 74%

SMILES: CC(C)(C)c1cc(C=C(C#N)C#N)cc(Br)c1O
- residual activity [1]: 107%
- residual activity [2]: 112%
- residual activity [3]: 110%
- residual activity [4]: 101%
- residual activity [17]: 107%
- residual activity [5]: 110%
- residual activity [19]: 101%
- residual activity [9]: 98%
- residual activity [10]: 70%
- residual activity [12]: 103%
- residual activity [13]: 139%
- residual activity [20]: 114%
- residual activity [15]: 105%
- residual activity [16]: 81%

SMILES: COC(=O)[C@@]1(O)C[C@H]2O[C@]1(C)n1c3ccccc3c3c4c(c5c6ccccc6n2c5c31)C(=O)NC4
- residual activity [1]: 92%
- residual activity [2]: 67%
- residual activity [3]: 77%
- residual activity [4]: 29%
- residual activity [17]: 23%
- residual activity [5]: 2%
- residual activity [19]: 58%
- residual activity [6]: 10%
- residual activity [7]: 4%
- residual activity [8]: 1%
- residual activity [9]: 7%
- residual activity [10]: 1%
- residual activity [18]: 47%
- residual activity [11]: 13%
- residual activity [12]: 0%
- residual activity [13]: 0%
- residual activity [20]: 67%
- residual activity [14]: 14%
- residual activity [15]: 97%
- residual activity [16]: 52%

SMILES: CO[C@@H]1[C@H](N(C)C(=O)c2ccccc2)C[C@H]2O[C@]1(C)n1c3ccccc3c3c4c(c5c6ccccc6n2c5c31)C(=O)NC4
- residual activity [17]: 104%
- residual activity [5]: 87%

SMILES: O=C1Nc2ccccc2/C1=C1/Nc2ccccc2/C1=N\OCCC(O)CO (stereo unspecified)
- residual activity [17]: 95%

SMILES: CO[C@H]1[C@@H](OC)C[C@H](C)[C@@H](OC)C2=CC(=O)C=C(NC(=O)/C(C)=C/C=C/[C@H](OC)[C@@H](OC(N)=O)/C(C)=C/[C@@H]1C)C2=O
- residual activity [1]: 95%
- residual activity [2]: 106%
- residual activity [17]: 110%
- residual activity [5]: 99%
- residual activity [18]: 95%

SMILES: Cn1c2ccccc2c2c3c(c4c5ccccc5n(CCC#N)c4c21)CNC3=O
- residual activity [17]: 61%
- residual activity [5]: 61%

SMILES: c1ccc(-c2cnc(Nc3ccc(OCCN4CCCC4)cc3)s2)cc1
- residual activity [17]: 115%
- residual activity [5]: 100%

SMILES: COc1cc2ncnc(Nc3ccc(OCc4ccccc4)cc3)c2cc1OC
- residual activity [1]: 102%
- residual activity [2]: 106%
- residual activity [3]: 107%
- residual activity [4]: 102%
- residual activity [17]: 111%
- residual activity [5]: 115%
- residual activity [19]: 127%
- residual activity [6]: 109%
- residual activity [7]: 115%
- residual activity [8]: 80%
- residual activity [9]: 89%
- residual activity [10]: 96%
- residual activity [18]: 115%
- residual activity [11]: 108%
- residual activity [12]: 82%
- residual activity [13]: 103%
- residual activity [20]: 102%
- residual activity [14]: 116%
- residual activity [15]: 108%
- residual activity [16]: 104%
